Experimental findings from PubChem BioAssay (Tox21) are described below.

Inconclusive results are not listed. A call without a number means that no potency is given here. Calls of active or inactive are those of the source. The call rests on the fitted dose curve; in most records, active means well fitted activation curve with a large enough effect in the signal ratio in the repeat runs, with a control signal flat (not every such curve was filed as active); inconclusive means weak or mixed curves; inactive means flat fitted curve, though single readings scatter; the % refers to the signal ratio.

A short description of the assay: qHTS assay for small molecule activators of the heat shock response signaling pathway (AID 743210). Particulars: HeLa HSE-bla reporter, beta-lactamase ratio, 5 h; series mostly up to 62.6 µM. The procedure, abridged:
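Compound exposure lasted 5 h at 37 C in HeLa cells carrying a heat-shock-element-driven beta-lactamase reporter. Read-out: fluorescence intensity after 2.5 h room-temperature loading with LiveBLAzer B/G FRET substrate.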
A general note: qHTS replaces the single test concentration by a dilution series.
In the case of `CCOC(=O)NC(O)C(Cl)(Cl)Cl` (stereo unspecified), the Potency result was “inactive”.

For the compound `CC(Cc1ccccc1)NCc1ccccc1Cl` (stereo unspecified), the Potency result was “inactive”.

As to `Nc1ccccc1C(=O)OCC(O)CO` (stereo unspecified), the Potency entry was “inactive”.

Take `O=S(=O)(Cl)Cl`: the Potency entry is “inactive”.

Take `O=C(N/N=C/c1ccc([N+](=O)[O-])o1)c1cc([N+](=O)[O-])cc([N+](=O)[O-])c1O`: the Potency result was “inactive”.

On to `C#CC(O)(C=CCl)CC` (stereo unspecified), for which the Potency entry is “inactive”.

Turning to `COC(=O)Cc1ccccc1`, the Potency entry is “inactive”.

For the compound `COc1cc(CC#N)cc(OC)c1OC`, the Potency result is “inactive”.

Consider `C=CC(=O)OCC`, for which the Potency result is “inactive”.

Consider `CC(Oc1cc(Cl)c(Cl)cc1Cl)C(=O)O` (stereo unspecified), for which the Potency entry was “inactive”.

As for `CC(Oc1cccc(Cl)c1)C(=O)O` (stereo unspecified), the Potency entry is “inactive”.

`CCOP(=O)(SC(C)CC)N1CCSC1=O` (stereo unspecified): the Potency result was “inactive”.

For the compound `CCC(C)(C)O`, the Potency result was “inactive”.

With `CC1(C)CC(=O)CC(C)(C)N1[O]`, the Potency entry is “inactive”.

Turning to `CCC(=O)O[C@@H]1C=C2CCC3C(CCC4(C)C3CC[C@@H]4OC(=O)CC)C2CC1` (stereo partly specified), the Potency result was “inactive”.

With `CC(Cl)C(=O)O` (stereo unspecified), the Potency entry is “inactive”.

In the case of `C=CCN1C[C@H](C)N([C@H](c2ccc(C(=O)N(CC)CC)cc2)c2cccc(OC)c2)C[C@H]1C`, the Potency result is “inactive”.

Take `C[N+]1(CCF)[C@@H]2CC[C@H]1CC(OC(=O)C(O)(c1ccccc1)c1ccccc1)C2` (stereo partly specified): the Potency entry is “inactive”.

Turning to `CC(C)C1(C)N=C(c2ncccc2C(=O)O)NC1=O` (stereo unspecified), the Potency result is “inactive”.

With `CCOC(=O)c1cncn1C(C)c1ccccc1` (stereo unspecified), the Potency entry is “inactive”.

As for `NC(=S)c1c(Cl)cccc1Cl`, the Potency entry was “inactive”.

`O=S(=O)(c1ccccc1)c1ccccc1`: the Potency result is “inactive”.

On to `CC(C)(C)NCC(O)c1cc(Cl)c(N)c(C(F)(F)F)c1` (stereo unspecified), for which the Potency entry was “inactive”.

Consider `C[C@H](N)[C@H](O)c1ccc(O)c(O)c1`, for which the Potency entry was “inactive”.

For the compound `N#CC(C#N)=Cc1ccc(O)c(O)c1`, the Potency entry is “inactive”.

`C=CC(C)(CCC=C(C)C)OC(=O)c1ccccc1N` (stereo unspecified): the Potency result is “inactive”.

For the compound `O=C(O)c1ccc(=O)[nH]c1`, the Potency entry was “inactive”.

For the compound `CCCCCCCCCCCCCCCl`, the Potency result is “inactive”.

In the case of `CN1C(=O)CN=C(c2ccccc2)c2cc([N+](=O)[O-])ccc21`, the Potency result is “inactive”.

As to `CCOC(C(=O)OCCN(C)C)(c1ccccc1)c1ccccc1`, the Potency entry is “inactive”.

For `CC(CC(C(N)=O)(c1ccccc1)c1ccccc1)N(C)C` (stereo unspecified), the Potency result is “inactive”.

Turning to `NCCc1cc(O)c(O)cc1O`, the Potency entry was “inactive”.

Regarding `CCCN(CCC)C(=O)Cc1c(-c2ccc(Cl)cc2)nc2ccc(Cl)cn12`, the Potency entry was “inactive”.

As for `O=C(NC(=O)c1cc(F)c(F)cc1Cl)Nc1cc(F)ccc1N1CCC(C(=O)O)CC1`, the Potency entry is “inactive”.

On to `Cc1nc(N(C)C)nc(OC(=O)N(C)C)c1C`, for which the Potency entry is “inactive”.

With `C[C@H]1[C@@H]2Cc3ccc(O)cc3[C@@]1(C)CCN2C`, the Potency entry was “inactive”.
